Several values for one entry are separate records, joined by “and”; a condition that tells them apart may be missing. Identical values can stand only once. Hit rate of the full screen: of about 310,000 compounds, about 410 (0.13%) were called active. Roughly 2% stayed inconclusive and do not appear here. The rule behind the calls is not given here. A selection follows. Results with a measured potency or affinity are listed apart.
Test: RSV antiviral activity via CPE protection, HEp-2 cells, primary 10 µM value included (AID 2391)
Settings: RSV-induced CPE inhibition, at 10 µM, active compounds read high

CPE inhibition, inactive:
COc1ccccc1CNC(=O)c1ccc(CS(=O)Cc2cccc(Cl)c2)o1 (stereo not drawn) 4.42%
Cc1ccc(C2c3c(C)nn(-c4ccc([N+](=O)[O-])cc4)c3N=C3C(=O)Nc4ccccc4N32)cc1 (stereo not drawn) 3.63%
Cc1nn(-c2ccc([N+](=O)[O-])cc2)c2c1C(c1ccc(OC(F)F)cc1)N1C(=N2)C(=O)Nc2ccccc21 (stereo not drawn) 6.37%
O=C(c1ccc(F)cc1)C1CCN(C(=S)Nc2ccccc2Cl)CC1 2.44%
Cc1nn(Cc2ccc(Cl)cc2)c(C)c1NC(=O)c1cc(C(C)C)on1 7.7%
Cc1cc(C(=O)Nc2c(C)nn(Cc3c(Cl)cccc3Cl)c2C)no1 -0.07%
Cc1cc(C)n2nc(C(=O)N/N=C/c3c4ccccc4cc4ccccc34)nc2n1 3.03%
CCCCN(CC)Cc1c(C)[nH]c2c(ccc3ccccc32)c1=O 0.96%
COc1ccc(S(=O)(=O)NCc2ccco2)cc1N(C)S(=O)(=O)c1ccccc1 2.02%
Cc1ccccc1-c1nnc2c3ccccc3c(C)nn12 -1.91%
COc1ccc(S(N)(=O)=O)cc1-c1nnc2c3ccccc3c(C)nn12 6.57%
COc1ccc(-c2nnc3c4ccccc4c(C)nn23)cc1 4.75%
COc1ccc(S(=O)(=O)NCc2ccco2)cc1NC(=O)c1ccccc1 3.54%
Cc1nn2c(-c3ccccc3)nnc2c2ccccc12 -0.87%
Cc1ccc(N2C(=O)c3ccc(N)cc3C2=O)cc1 1%
COc1cc(SC)ccc1C(=O)Nc1ccc2c(c1)OCCO2 49.8%
CC(=O)Nc1ccc(OCC(O)Cn2nc(C)nc2C)cc1 (stereo not drawn) -1.49%
COc1ccc(CN(C(=O)c2oc3cc(C)c(C)cc3c2C)C2CCS(=O)(=O)C2)cc1OC (stereo not drawn) 5.1%
Cc1ccc(Cl)cc1NS(=O)(=O)c1ccc2oc(=O)ccc2c1 15.7%
O=C(COC(=O)c1ccc(OC(F)F)cc1)NC(=O)NC1CCCC1 2.84%
CC(=O)Nc1ccc(NC(=O)CCn2nnc3ccccc32)cc1 -1.57%
C=CCNC(=O)COC(=O)c1cc(S(=O)(=O)N2CCCCC2)ccc1Cl 0.67%
COc1ccc(-c2cc(C(=O)O)c3ccccc3n2)c(OC)c1 0.21%
O=C(O)c1cc(-c2ccc(-c3ccc(F)cc3)o2)nc2ccccc12 7.68%
O=C(O)c1cc(-c2cccs2)nc2ccc(F)cc12 -0.75%
COc1ccc(-c2cc(C(=O)N3CCCC3)c3ccccc3n2)cc1 3%
O=S(=O)(c1ccc(C2CCCCC2)cc1)N1CCOCC1 15.3%
O=C(CO/N=C/c1ccccc1)Nc1c(F)c(F)c(F)c(F)c1F 2.75%
COc1ccc(NC(=O)CN(C)C(=O)CCCc2nc3ccccc3s2)cc1 2.07%
Cc1cc(Cl)ccc1OCCCC(=O)N1CCN(C(=O)c2ccco2)CC1 17.5%
Cc1cc(SCC(=O)c2ccccc2)n2ncc(-c3ccccc3)c2n1 4.59%
Cc1ccc2nc(C)cc(SCC(=O)N/N=C/c3ccco3)c2c1 1.6%
COc1ccc(Cn2c(-c3ccccc3C)nc3c(c(=O)c4ccccc4n3C)c2=O)cc1 52.8%
COCCn1c(-c2ccc(Cl)cc2)nc2c(c(=O)c3ccccc3n2C)c1=O 8.68%
COc1ccc(Cn2c(-c3ccco3)nc3c(c(=O)c4ccccc4n3C)c2=O)cc1 12.4%
COc1ccc(Cn2c(-c3ccc(C)cc3)nc3c(c(=O)c4ccccc4n3C)c2=O)cc1 3.47%
CCCCCc1nc2c(c(=O)c3ccccc3n2C)c(=O)n1Cc1ccc(OC)cc1 56.9%
Cn1c2ccccc2c(=O)c2c(=O)n(Cc3ccco3)c(-c3ccc(C(C)(C)C)cc3)nc21 6.32%
CCc1nc2sc3ccccc3c(=O)c2c(=O)n1Cc1ccco1 10.5%
COCCn1c(-c2cccc(Br)c2)nc2c(c(=O)c3ccccc3n2C)c1=O 45.9%
COc1ccc(N2CCN(CCNS(=O)(=O)c3ccc(C)cc3)CC2)cc1 -1.19%
CCCCOc1ccc(Cl)cc1CSc1n[nH]c(C)n1 -1.27%
CC(NC(=O)c1c(F)cccc1Cl)c1ccc(-n2ccnc2)cc1 (stereo not drawn) 2.43%
COc1cnn(-c2ccccc2)c(=O)c1SCc1ccc(Cl)c(Cl)c1 5.77%
Fc1ccccc1NC(=S)N1CCN(C/C=C/c2ccccc2)CC1 0.73%
Cc1ccc(C)c(S(=O)(=O)N/N=C/c2ccc(N(C)C)cc2)c1 -0.72%
c1ccc2c(c1)nc1n2CN(Cc2ccc3c(c2)OCO3)CN1 1.87%
Cc1csc(=O)n1CCC(=O)OCC(=O)NNC(=O)c1ccccc1 -2.48%
COc1ccc(CCn2c(C(C)C)nc3c(c(=O)c4ccccc4n3C)c2=O)cc1 4.88%
COc1ccc(CCn2c(-c3ccccc3)nc3c(c(=O)c4ccccc4n3C)c2=O)cc1 2.88%
Cc1ccc(NC(=O)c2cn(-c3cccc(C)n3)cn2)cc1 3.46%
CC(C)C[C@H](NC(=O)c1nc[nH]c1C(=O)N[C@@H](CC(C)C)C(=O)OC(C)(C)C)C(=O)OC(C)(C)C -5.5%
CC(C)C[C@H](NC(=O)c1nc[nH]c1C(=O)NC1CCN(C(=O)OC(C)(C)C)CC1)C(=O)OC(C)(C)C 0.16%
COc1ccc(Cn2cnc3c4cc(F)ccc4n(C)c3c2=O)cc1 1.16%
Cc1occc1C(=O)Nc1cc(C(C)(C)C)on1 -1.18%
CC(C)(C)c1cc(NC(=O)c2ccco2)no1 2.28%
COc1ccc(N(C(=O)CNC(=O)c2ccco2)C(C(=O)NC2CCCC2)c2cccnc2)cc1 (stereo not drawn) -0.22%
NC(=O)c1ccsc1NC(=O)COC(=O)C1CC2CCCC(C1)C2=O (stereo not drawn) 1.41%
COc1ccc(Cl)cc1C(=O)N(Cc1nc(-c2cccc(C)c2)no1)C(C)C 10.2%
COc1ccccc1C(=O)N(Cc1nc(-c2ccc(Cl)cc2)no1)C(C)C 2.22%
CC(C)NS(=O)(=O)c1ccc(CCC(=O)N2CCCC2)cc1 1.63%
CCC1CCCCN1C(=O)c1ccc2nc(Cc3ccc(OC)cc3)oc2c1 (stereo not drawn) 20.7%
CC1CCCCC12NC(=O)N(CC(=O)Nc1ccccc1-c1ccccc1)C2=O (stereo not drawn) -0.96%
Cc1cccc(NC(=O)CNC(=O)CN2C(=O)NC3(CCCCC3C)C2=O)c1C (stereo not drawn) -0.96%
COc1ccc(C(=O)NCc2cc(C)nc3ccccc23)cc1OC 19%
CCOCCCNC(=O)C1CCN(Cc2cccc(OCc3ccccc3)c2)CC1 -0.9%
CCOC(=O)Cn1nnnc1C(CC)N(Cc1cc2ccc(C)cc2[nH]c1=O)C1CCCC1 (stereo not drawn) 0%
CCOC(=O)Cn1nnnc1C(C(C)C)N(Cc1cc2c(C)cc(C)cc2[nH]c1=O)C1CCCC1 (stereo not drawn) 9.34%
CN(Cc1ccccc1)C(=O)CN1C(=O)c2ccc([N+](=O)[O-])cc2C1=O 1.1%
CC(=O)Nc1ccc(NC(=O)COc2ccc(Cl)cc2Cl)cc1 5.13%
N#CCCN(CCC#N)C(=O)COc1ccc(Cl)cc1Cl 2.86%
CCOc1ccccc1NC(=O)Nc1ccc2c(c1)CCC2 7.85%
COc1ccc(NC(=O)Nc2ccc3c(c2)CCC3)c(OC)c1 3.19%
O=C(CCl)NC1CCCc2ccccc21 (stereo not drawn) -0.24%
O=C(NC1CCCc2ccccc21)c1ccc(Br)cc1 (stereo not drawn) 6.09%
O=C(Cc1ccc(Br)cc1)NC1CCCc2ccccc21 (stereo not drawn) 2.96%
COc1cc(C(=O)NCCC(=O)NC2CCCc3ccccc32)cc(OC)c1OC (stereo not drawn) 0.19%
O=c1c2ccccc2ncn1Cc1ccc(Cl)c(Cl)c1 3.3%
Cc1cc(C)[n+]2n1C(=O)C(c1ccccc1)=C2[O-] 3.89% and 3.76%
O=C(Nc1ccccc1SCC1CSc2nc3ccccc3c(=O)n21)c1ccccc1 (stereo not drawn) 2.48%
O=c1c2ccccc2nc2n1C(CSc1ccc(F)cc1)CS2 (stereo not drawn) 2.75%
Nc1ccccc1SCC1CSc2nc3ccccc3c(=O)n21 (stereo not drawn) 2.42%
COc1cccc(SCC2CSc3nc4ccccc4c(=O)n32)c1 (stereo not drawn) 7.09%
O=c1c2ccccc2nc2n1C(CSc1ccccc1)CS2 (stereo not drawn) 1.34%
O=c1c2ccccc2nc2n1C(CSCc1ccc(Cl)cc1Cl)CS2 (stereo not drawn) 5.16%
O=C(OC(C(=O)NC1CCCC1)c1ccccc1F)c1ccco1 (stereo not drawn) 0.45%
Nc1cc(=O)[nH]c(SCC(=O)N2N=C(c3ccc(Cl)cc3)CC2c2ccco2)n1 (stereo not drawn) 7.31%
CCn1c(=O)n(CC(=O)Nc2ccc(F)cc2)c(=O)c2ccccc21 2.36%
CC(=O)OC[C@H]1O[C@@H](Sc2cccc3cccnc23)[C@H](OC(C)=O)[C@@H](OC(C)=O)[C@@H]1OC(C)=O 1.39%
O=C(NC1CC2CCCC(C1)N2C(=O)Nc1ccccc1)C1CC1 (stereo not drawn) 1.59%
O=C(COC(=O)/C=C/c1ccc(C(F)(F)F)cc1)NCC1CCCO1 (stereo not drawn) -1.68%
Cc1sc2nc3c(C(=O)N4CCCC4)cc(C(=O)c4ccccc4O)cn3c(=O)c2c1C 1.18%
CCOC(=O)c1sc2nc3c(SCC(=O)O)cc(C(=O)c4ccccc4O)cn3c(=O)c2c1C 11.9%

Reference: PubChem BioAssay AID2391 (Southern Research Specialized Biocontainment Screening …, 2010)
